Test in all cases: DAPPL (digital affinity profiling via proximity ligation, sequencing); 10 mM Tris-HCl pH 7.5, 50 mM NaCl, 1 mM DTT, 4% glycerol, room temperature, 30 min; GST-TFs on glutathione beads, 16-mer random dsDNA library, 0.1% formaldehyde crosslink after washing; high values mean tight binding
What all share (settings): protein: recombinant; tags: N-terminal GST; dsDNA, one strand shown

One assay has as its target SPIB (Homo sapiens, UniProt Q01892 1-262). In a few lines: (§1)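 Each value of binding signal is a hexamer's read frequency for a factor divided by the same hexamer's frequency in the tag-only sample. Barcoded, bead-captured GST fusions of human transcription factors made in yeast were pooled with that sample and incubated with 200 nmole of a random double-stranded 16-mer DNA library in Tris/NaCl/DTT/glycerol buffer at room temperature for 30 min. Washing, 0.1% formaldehyde crosslinking, proximity ligation, PCR and Illumina NextSeq500 sequencing followed.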

The target in the next assay is ETV5 (Homo sapiens, UniProt P41161 1-510). In a few lines: as §1
Sequence of ETV5 (P41161 whole entry): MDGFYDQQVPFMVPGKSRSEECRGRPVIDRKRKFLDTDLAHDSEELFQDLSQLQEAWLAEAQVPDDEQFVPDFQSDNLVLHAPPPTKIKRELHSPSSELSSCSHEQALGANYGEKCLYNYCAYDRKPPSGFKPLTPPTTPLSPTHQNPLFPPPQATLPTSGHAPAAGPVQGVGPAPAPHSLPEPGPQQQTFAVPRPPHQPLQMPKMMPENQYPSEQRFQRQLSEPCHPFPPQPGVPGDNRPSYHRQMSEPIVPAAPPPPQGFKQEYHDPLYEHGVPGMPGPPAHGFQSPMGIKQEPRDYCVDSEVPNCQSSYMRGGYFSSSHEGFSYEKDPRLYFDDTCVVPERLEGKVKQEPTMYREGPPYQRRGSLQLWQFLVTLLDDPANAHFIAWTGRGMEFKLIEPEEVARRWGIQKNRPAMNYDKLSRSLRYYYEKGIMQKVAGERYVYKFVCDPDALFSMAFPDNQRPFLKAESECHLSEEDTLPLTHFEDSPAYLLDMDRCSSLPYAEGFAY
In a further assay the target is T1, ELK4 (Homo sapiens, UniProt P28324-2 1-405).
T1 sequence: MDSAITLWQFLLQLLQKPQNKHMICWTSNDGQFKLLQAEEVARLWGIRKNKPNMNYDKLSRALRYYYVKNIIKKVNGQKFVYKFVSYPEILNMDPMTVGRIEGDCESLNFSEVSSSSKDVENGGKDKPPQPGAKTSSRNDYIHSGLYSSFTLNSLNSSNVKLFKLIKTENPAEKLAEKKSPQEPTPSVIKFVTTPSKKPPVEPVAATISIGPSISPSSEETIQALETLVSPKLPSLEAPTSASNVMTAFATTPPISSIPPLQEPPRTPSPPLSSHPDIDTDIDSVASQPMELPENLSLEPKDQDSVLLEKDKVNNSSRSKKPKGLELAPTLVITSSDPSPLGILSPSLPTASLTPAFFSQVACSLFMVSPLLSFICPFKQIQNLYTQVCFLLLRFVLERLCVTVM
In short, it runs like this: as §1

The target of another assay is ETV1 (Homo sapiens, UniProt P50549 1-477). In a few lines:
as §1

A further assay addresses T2, ETS2 (Homo sapiens, UniProt P15036 1-469).
T2 sequence: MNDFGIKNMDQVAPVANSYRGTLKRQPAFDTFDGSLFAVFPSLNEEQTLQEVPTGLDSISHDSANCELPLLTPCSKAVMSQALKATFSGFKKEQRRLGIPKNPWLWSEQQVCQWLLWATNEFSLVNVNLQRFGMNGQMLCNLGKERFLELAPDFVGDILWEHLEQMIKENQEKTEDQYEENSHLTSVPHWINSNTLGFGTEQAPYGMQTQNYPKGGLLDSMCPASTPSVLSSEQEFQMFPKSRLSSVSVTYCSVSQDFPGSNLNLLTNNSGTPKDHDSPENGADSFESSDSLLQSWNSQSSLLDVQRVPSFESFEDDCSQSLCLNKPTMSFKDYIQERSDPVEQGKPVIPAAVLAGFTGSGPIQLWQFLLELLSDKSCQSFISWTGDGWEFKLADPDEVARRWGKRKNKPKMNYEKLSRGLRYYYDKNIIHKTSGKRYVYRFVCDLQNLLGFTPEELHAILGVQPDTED
In a few lines: as §1

The next assay deals with T3, ETV7 (Homo sapiens, UniProt Q9Y603 1-341).
T3 sequence: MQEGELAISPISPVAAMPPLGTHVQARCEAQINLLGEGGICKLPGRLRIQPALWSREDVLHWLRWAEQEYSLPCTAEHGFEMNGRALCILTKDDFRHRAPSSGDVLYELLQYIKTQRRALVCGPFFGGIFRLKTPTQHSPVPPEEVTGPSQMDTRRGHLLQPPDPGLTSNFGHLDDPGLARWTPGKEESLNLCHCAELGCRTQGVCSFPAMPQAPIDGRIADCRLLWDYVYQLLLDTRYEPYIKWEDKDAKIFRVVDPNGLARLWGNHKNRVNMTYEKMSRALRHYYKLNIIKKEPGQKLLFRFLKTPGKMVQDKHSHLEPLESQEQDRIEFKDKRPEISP
In short, it runs like this:
as §1

Another assay deals with T4, ELK1 (Homo sapiens, UniProt P19419 1-428).
T4 sequence: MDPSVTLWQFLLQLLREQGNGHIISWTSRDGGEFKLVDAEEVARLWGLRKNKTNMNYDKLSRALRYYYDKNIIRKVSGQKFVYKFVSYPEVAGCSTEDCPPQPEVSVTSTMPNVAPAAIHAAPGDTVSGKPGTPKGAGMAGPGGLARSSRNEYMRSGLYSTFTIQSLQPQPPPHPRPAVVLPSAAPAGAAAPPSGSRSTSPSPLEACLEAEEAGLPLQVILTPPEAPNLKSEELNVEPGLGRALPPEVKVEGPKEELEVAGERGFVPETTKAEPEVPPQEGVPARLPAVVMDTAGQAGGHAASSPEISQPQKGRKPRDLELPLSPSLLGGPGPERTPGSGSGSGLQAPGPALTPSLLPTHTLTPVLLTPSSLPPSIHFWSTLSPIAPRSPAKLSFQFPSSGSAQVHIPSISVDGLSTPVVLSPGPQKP
In short, it runs like this:
as §1

The next assay concerns the target ELF1 (Homo sapiens, UniProt P32519 1-619). In a few lines: as §1
For the next assay, the target named is T5, ELF3 (Homo sapiens, UniProt P78545 1-371).
T5 sequence: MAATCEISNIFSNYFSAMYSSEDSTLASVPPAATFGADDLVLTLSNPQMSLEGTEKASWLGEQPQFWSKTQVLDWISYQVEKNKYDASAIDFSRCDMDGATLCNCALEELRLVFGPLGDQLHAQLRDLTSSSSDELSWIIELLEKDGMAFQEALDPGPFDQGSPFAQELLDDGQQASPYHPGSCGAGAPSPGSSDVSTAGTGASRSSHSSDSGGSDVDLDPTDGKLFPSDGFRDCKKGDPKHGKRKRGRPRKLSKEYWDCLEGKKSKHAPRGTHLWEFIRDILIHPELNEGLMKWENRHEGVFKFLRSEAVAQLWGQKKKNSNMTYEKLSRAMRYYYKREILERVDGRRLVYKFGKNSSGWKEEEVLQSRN
In short, it runs like this:
as §1

The next assay deals with T6, ERF (Homo sapiens, UniProt P50548 1-548).
T6 sequence: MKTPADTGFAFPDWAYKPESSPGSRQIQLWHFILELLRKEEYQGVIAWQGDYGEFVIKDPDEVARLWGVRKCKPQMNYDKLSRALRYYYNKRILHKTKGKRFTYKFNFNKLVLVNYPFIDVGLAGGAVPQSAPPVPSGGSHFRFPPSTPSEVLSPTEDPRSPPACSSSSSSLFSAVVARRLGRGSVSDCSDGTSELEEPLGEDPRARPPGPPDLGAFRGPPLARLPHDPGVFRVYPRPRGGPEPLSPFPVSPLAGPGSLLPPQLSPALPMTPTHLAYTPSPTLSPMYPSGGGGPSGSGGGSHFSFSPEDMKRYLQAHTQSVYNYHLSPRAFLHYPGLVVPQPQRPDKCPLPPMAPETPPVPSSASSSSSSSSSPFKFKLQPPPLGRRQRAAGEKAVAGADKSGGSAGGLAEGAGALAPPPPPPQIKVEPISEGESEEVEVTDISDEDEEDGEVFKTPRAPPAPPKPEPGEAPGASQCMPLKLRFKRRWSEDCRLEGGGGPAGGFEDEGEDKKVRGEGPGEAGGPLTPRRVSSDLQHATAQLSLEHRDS
In short, it runs like this:
as §1

Another assay deals with T7, GABPA (Homo sapiens, UniProt Q06546 1-454).
T7 sequence: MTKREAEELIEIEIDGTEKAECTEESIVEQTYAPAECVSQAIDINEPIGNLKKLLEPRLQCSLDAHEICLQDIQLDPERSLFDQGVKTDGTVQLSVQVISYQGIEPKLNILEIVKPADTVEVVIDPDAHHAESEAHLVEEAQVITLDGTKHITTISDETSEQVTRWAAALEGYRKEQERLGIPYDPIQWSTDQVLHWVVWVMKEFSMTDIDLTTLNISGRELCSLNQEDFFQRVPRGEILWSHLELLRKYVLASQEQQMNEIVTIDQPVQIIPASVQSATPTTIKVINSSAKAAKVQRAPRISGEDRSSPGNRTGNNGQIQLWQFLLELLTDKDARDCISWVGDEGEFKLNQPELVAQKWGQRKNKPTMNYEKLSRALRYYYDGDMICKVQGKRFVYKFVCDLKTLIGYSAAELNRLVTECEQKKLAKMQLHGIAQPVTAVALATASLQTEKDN
In a few lines: as §1

Another assay addresses ELF4 (Homo sapiens, UniProt Q99607 1-663). In a few lines:
as §1

Sequence of SPIB (Q01892 whole entry, the tested form may be a part): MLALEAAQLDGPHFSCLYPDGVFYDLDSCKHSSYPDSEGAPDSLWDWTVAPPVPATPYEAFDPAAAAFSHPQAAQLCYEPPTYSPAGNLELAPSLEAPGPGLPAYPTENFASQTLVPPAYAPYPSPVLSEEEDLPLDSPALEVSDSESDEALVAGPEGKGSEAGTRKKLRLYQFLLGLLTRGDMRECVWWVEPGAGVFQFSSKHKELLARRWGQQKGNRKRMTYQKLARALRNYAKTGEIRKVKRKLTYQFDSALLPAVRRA
Sequence of ELF4 (Q99607 whole entry): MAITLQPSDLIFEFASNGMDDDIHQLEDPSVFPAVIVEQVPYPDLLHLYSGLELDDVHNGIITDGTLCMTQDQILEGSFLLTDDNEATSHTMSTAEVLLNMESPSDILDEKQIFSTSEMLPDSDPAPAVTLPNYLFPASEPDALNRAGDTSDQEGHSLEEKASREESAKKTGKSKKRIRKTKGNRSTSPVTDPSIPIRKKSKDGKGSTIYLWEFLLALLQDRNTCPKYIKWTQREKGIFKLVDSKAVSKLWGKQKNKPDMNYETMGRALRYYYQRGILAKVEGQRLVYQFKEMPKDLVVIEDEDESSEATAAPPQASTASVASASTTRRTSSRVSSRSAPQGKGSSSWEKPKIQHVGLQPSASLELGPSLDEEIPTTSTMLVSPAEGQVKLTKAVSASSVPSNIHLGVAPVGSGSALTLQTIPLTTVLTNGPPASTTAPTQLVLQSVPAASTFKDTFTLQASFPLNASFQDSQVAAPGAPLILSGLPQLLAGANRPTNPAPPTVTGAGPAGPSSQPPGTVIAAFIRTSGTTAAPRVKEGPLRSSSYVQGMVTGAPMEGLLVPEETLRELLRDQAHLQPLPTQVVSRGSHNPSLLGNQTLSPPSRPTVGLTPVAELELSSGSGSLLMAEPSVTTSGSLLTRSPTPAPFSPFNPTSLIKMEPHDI
Sequence of ELF1 (P32519 whole entry): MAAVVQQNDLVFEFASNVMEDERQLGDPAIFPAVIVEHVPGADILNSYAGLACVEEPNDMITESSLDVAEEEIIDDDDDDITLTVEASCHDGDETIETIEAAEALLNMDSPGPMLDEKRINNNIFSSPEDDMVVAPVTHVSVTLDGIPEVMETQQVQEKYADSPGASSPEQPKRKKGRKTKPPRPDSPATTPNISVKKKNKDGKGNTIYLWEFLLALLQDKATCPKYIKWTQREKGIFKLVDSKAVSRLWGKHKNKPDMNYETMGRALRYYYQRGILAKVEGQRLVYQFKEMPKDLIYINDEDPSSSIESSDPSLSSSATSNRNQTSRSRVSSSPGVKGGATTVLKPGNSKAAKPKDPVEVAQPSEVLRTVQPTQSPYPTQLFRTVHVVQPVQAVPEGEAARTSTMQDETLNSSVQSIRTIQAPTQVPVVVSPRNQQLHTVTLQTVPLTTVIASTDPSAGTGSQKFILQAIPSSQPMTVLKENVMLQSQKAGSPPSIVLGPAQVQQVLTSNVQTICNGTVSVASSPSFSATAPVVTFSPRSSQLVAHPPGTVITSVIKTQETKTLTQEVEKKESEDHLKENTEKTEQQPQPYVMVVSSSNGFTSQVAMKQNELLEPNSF
Sequence of ETV1 (P50549 whole entry): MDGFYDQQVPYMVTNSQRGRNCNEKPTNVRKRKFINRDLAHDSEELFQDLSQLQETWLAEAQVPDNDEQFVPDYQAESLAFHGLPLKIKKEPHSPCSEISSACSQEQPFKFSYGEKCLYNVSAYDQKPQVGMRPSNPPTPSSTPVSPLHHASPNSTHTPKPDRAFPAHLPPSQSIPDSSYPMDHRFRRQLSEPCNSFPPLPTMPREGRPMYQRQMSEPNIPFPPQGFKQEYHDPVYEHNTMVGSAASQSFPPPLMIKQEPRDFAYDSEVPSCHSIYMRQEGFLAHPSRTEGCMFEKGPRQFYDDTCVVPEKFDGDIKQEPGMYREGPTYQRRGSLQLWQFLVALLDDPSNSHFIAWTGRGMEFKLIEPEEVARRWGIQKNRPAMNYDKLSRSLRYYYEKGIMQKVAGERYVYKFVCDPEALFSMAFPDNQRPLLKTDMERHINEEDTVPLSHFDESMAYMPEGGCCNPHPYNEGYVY

Regarding GGGTAT, the binding signal with SPIB was 1.02 fold enrichment (6-mer frequency, TF over GST control); with ETV5 it was 1.02 fold enrichment (6-mer frequency, TF over GST control); with ELK4 it was 1.1 fold enrichment (6-mer frequency, TF over GST control); with ETV1, 1.01 fold enrichment (6-mer frequency, TF over GST control); with ETS2, 1.02 fold enrichment (6-mer frequency, TF over GST control); in the assay with ETV7 it was 1.02 fold enrichment (6-mer frequency, TF over GST control).
In the case of CATAGT, the binding signal with ELK1 is 1.03 fold enrichment (6-mer frequency, TF over GST control); in the assay with ELF1, 1.01 fold enrichment (6-mer frequency, TF over GST control); with ETV5, 1.01 fold enrichment (6-mer frequency, TF over GST control); with ELK4, 1.14 fold enrichment (6-mer frequency, TF over GST control); with ELF3, 1.07 fold enrichment (6-mer frequency, TF over GST control); with ERF it was 1.13 fold enrichment (6-mer frequency, TF over GST control). For the same sequence, the binding signal with ETS2 is 1.03 fold enrichment (6-mer frequency, TF over GST control); in the assay with ETV7, 1.11 fold enrichment (6-mer frequency, TF over GST control).
In the case of TAGGCC, the binding signal is 1.02 fold enrichment (6-mer frequency, TF over GST control) with GABPA; 1.05 fold enrichment (6-mer frequency, TF over GST control) with ETV5; 1.01 fold enrichment (6-mer frequency, TF over GST control) in the assay with ELF4; 1.03 fold enrichment (6-mer frequency, TF over GST control) with ETV7.

For the origin of these results see article PMC7862700, “An all-to-all approach to the identification of sequence-specific readers for epigenetic DNA modifications on cytosine”.
